From PubChem BioAssay AID720690 (Broad Institute, 2013) come the findings set out here.

Potency and affinity values are given separately. Calls of active or inactive are those of the source.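 The calls were made as follows: active = every repeat run showing a signal drop whose fitted half-maximal concentration is at most twice the top tested concentration; inconclusive = repeat runs disagree, or flat partial drop, or poor fit; inactive = the rest.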

This test is described as follows: HEK293T cytotoxicity, dose response, cytotoxicity control for miR-122 modulator project, cell-based, activator set, cherry-pick (AID 720690). The conditions noted are these: HEK293T viability, CellTiter-Glo luminescence, 48 h; series mostly up to 26 µM.
With `COc1ccc(C2SCC(=O)Nc3c2c(=O)[nH]n3C2CCCCCC2)cc1` (centres undefined), the result was inactive.
`O=C(c1ccco1)c1cn(Cc2ccccc2Cl)c2ccccc12`: the compound was called inactive.
`COc1ccc2c(c1)c(CCN)c(C)n2Cc1ccccc1`: the compound was classed as inactive.
`O=C1NC(=O)N(CCC2=CCCCC2)C(=O)/C1=C\c1cccs1`: the call was inactive.
